SENP8 block-1: blocks human SENP8 cleavage of Nedd8 substrate | inhibition, % at 20 µM | recombinant SENP8, Nedd8 substrate fluorescence | 0.64% of 360,000 active | AID 602440; in the data active = inhibition mostly above about 40%, no sharp cut-off; inactive = mostly below about 27%
Platelet DG rel: platelet dense granule release activity; 0.22% of 300,000 active; human platelet-rich plasma, SFLLRN dense granule ATP release, luminescence; inhibition, %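 (compounds screened at 7.5 µM in platelet-rich plasma)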;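 active = mean replicate score, as percent of positive control, at or above 50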
SENP6 inh: SENP6 protease inhibition | inhibition, % at 10 µM | 1.8% of 330,000 active | Q9GZR1 | Recombinant SENP6 catalytic domain, aminoluciferin luminescence;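 active = inhibition above about 50% at the single tested dose, limit read from the data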;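 also: plate controls were DMSO wells with enzyme for no effect and DMSO wells lacking enzyme for full effect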
SENP8 block-2: blocks the human protease SENP8 | Q96LD8 | purified SENP8, Z-RLRGG-aminoluciferin cleavage, luminescence | inhibition, % at 10 µM | 1.2% of 330,000 active | AID 2540; in the data active = inhibition above about 50%
SENP7 inh: inhibitors of human SENP7 protease; recombinant SENP7, Z-RLRGG-aminoluciferin luminescence, 40 min; inhibition, % at 5 µM; 1.5% of 330,000 active; AID 434973;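 active = inhibition above about 50% at the single test dose, limit read from the data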;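 also: plate controls were DMSO with enzyme for no effect and no enzyme buffer wells for full effect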
Target sequence (Q9BQF6 706-1050 limits assumed): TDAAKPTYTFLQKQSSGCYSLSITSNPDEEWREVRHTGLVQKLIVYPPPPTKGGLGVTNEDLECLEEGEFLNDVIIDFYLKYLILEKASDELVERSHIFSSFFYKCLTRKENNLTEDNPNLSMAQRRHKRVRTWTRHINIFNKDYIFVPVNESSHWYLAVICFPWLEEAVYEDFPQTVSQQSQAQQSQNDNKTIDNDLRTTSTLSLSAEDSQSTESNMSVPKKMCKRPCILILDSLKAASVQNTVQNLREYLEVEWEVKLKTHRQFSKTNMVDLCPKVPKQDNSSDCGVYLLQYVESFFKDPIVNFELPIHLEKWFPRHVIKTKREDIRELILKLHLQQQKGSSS
SENP8 conf: SENP8 (human) inhibition, single concentration confirmation; AID 624319; shares compounds with SENP8 block-1; 15% of 1,400 active; inhibition, % at 25 µM; purified SENP8, Nedd8-AMC/pro-Nedd8 cleavage fluorescence, 30 min; in the data active = inhibition mostly above about 39%, no sharp cut-off; inactive = mostly below about 34%
Active calls of the source: *; . = no result shown. Only some compounds are listed: those with a hit (about 2.4% of all), similar ones and a draw of the others.

SMILES | SENP8 block-1 | Platelet DG rel | SENP6 inh | SENP8 block-2 | SENP7 inh | SENP8 conf
Oc1ccc(-c2cc(-c3ccc(O)cc3)nc(-c3ccccc3)n2)cc1 | -76 | -1 | -27 | -7 | 2 | .
Cc1ccc(-n2cnc(N)c2C(=O)c2cccc([N+](=O)[O-])c2)cc1 | 55* | 0 | -4 | 4 | 2 | 12
O=[N+]([O-])c1ccccc1NCCNc1ncc(C(F)(F)F)cc1Cl | 30 | -5 | -15 | -15 | -1 | .
CN1C2=CC=CC=CC2=[N+](C)C12C=CC(=[N+]([O-])[O-])C=C2[N+](=O)[O-] (centres undefined) | 53* | 6 | 16 | 4 | 13 | 26
CN(C(=S)Nc1cccnc1)c1ccc(O)cc1 | 40* | -6 | . | . | . | 12
COc1ccc(-c2noc(-c3ccc(Br)o3)n2)cc1 | -13 | 5 | 31 | 0 | 36 | .
O=C(NCc1ccc(F)cc1)c1cc(C2CCCCN2S(=O)(=O)c2ccc(F)cc2F)on1 (centres undefined) | 19 | . | . | . | . | .
CC1=C(C(=O)Nc2ccccc2C(=O)N2CCC(C)CC2)SCCO1 | 3 | 4 | 5 | 6 | 0 | .
O=C(Nc1ccc(N2CCCCC2)cc1)c1ccc2ccccc2n1 | 40* | 2 | 38 | 31 | 39 | 15
CCN(C(=O)c1cn(C)c(=O)c2cc(OC)c(OC)cc12)c1cc(OC)ccc1OC | 43* | -1 | -13 | -1 | 0 | 13
CCS(=O)(=O)N1CCC(C(=O)N2CCc3ccccc3C2)CC1 | 44* | -2 | -4 | 1 | 9 | 77*
Cc1nc(-[n+]2nc(-c3ccncc3)nn2-c2ccccc2)sc1C | 41* | . | . | . | . | 29
O=S(=O)(Nc1ccccc1N1CCOCC1)c1c(F)cc(F)cc1Br | -2 | . | 16 | 6 | -1 | .
Cc1ccccc1C(=O)N1CCN(c2ccc([N+](=O)[O-])c(NCc3ccco3)c2)CC1 | 53* | 3 | -10 | -3 | -7 | 26
Cn1c(=O)n(C)c2cc(NC(=O)COc3ccc(F)cc3)ccc21 | 0 | 0 | -4 | -10 | 18 | .
Cc1occc1C(=O)N/N=C/C=C/c1ccccc1[N+](=O)[O-] | 28 | 0 | -11 | 3 | 4 | .
COc1cccc(N=Nc2c(=O)[nH]n3c(=O)cc(C)[nH]c23)c1 | 48* | 6 | 13 | -4 | -6 | 32
O=C(Cn1nnc(-c2ccc(Cl)cc2)n1)NC(=O)NC1CCCC1 | 13 | . | . | . | . | .
CCN(CC)C(=O)c1ccc(CS(=O)(=O)Cc2ccccc2)cc1 | 8 | -3 | 9 | -5 | 13 | .
CCS(=O)(=O)N1CCN(c2ccc([N+](=O)[O-])c(NC(C)c3ccccc3)c2)CC1 (centres undefined) | 60* | -25 | -1 | 0 | 2 | 1
CC1(C)C[C@H]2C3=CCC4[C@@]5(C)CC[C@H](O)[C@](C)(CO)C5CC[C@@]4(C)[C@]3(C)CC[C@@]2(C)[C@H](O)[C@@H]1O (some centres undefined) | 40* | . | -26 | -14 | -6 | 4
COc1ccc(-c2cc(C(F)(F)F)c3c(=O)n(-c4ccccc4)[nH]c3n2)cc1 | 41* | 2 | 46 | 23 | 4 | 32
CN(c1ccccc1)S(=O)(=O)c1cccc(NC(=O)c2ccc(=O)[nH]n2)c1 | 9 | . | -7 | -8 | 14 | .
CCOC(=O)c1ccc(NC(=O)CN2CCc3ccccc3C2)cc1 | 49* | -1 | 11 | -4 | -4 | 47*
CCOC(=O)c1ccc(Nc2cc(C)nc(-c3ccccc3)n2)cc1 | -172 | 14 | -6 | -13 | 2 | .
Cc1ccccc1C(=O)N1CCN(c2ccc(NC(=O)c3ccc([N+](=O)[O-])o3)cc2)CC1 | 39* | -3 | -7 | 6 | 9 | 7
CN=Cc1sc2ccccc2c1O | -18 | 7 | -63 | 5 | -5 | .
Cc1cc2ccccn2c1C(=O)c1ccncc1 | 13 | 2 | -8 | 5 | -1 | .
CNc1nc(Oc2ccc(=O)n(C)n2)nc(N2CCOCC2)n1 | 44* | 3 | 11 | 1 | 5 | 1
CCOc1ccc(C=NNc2ccc(S(=O)(=O)Nc3ccccc3C(=O)O)cc2[N+](=O)[O-])cc1 | 49* | . | -1 | 11 | -6 | 28
